Among the test systems are HCT-15 colon; HT29 colon; SNB-75 CNS; SNB-19 CNS; U251 CNS; PC-3 prostate; SK-MEL-5 melanoma; UACC-62 melanoma; LOX IMVI melanoma; SK-MEL-28 melanoma; SK-MEL-2 melanoma; EKVX NSCLC; SN12C renal; UO-31 renal; TK-10 renal; CAKI-1 renal; A498 renal; MOLT-4 leukemia; CCRF-CEM leukemia; ACHN renal.
Experiment in all cases: NCI-60 one-dose screen, 48 h (100 = growth as untreated, 0 = no growth, -100 = all killed)
What all share (details): 10 µM unless noted

This is part of a sample that, as a whole, favours compounds with a hit. Of some 83,000 tested, about 20% had one in any assay.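 Activity criterion: percent growth below 10, measured after cells in 96-well plates were exposed to a single compound concentration for 48 hours.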 A number with no mark means an inactive call. The source made the active and inactive calls.

`CCCCCCCCN1C(=O)/C(=c2\sc3n(c2=O)C2C(NN=3)N(CC)C(=O)N2CC)c2ccccc21` (stereo unspecified): the growth in the assay on HCT-15 colon was 93.2%; in the assay on HT29 colon, 100%; in the assay with SNB-75 CNS, -13% (active); in the assay with SNB-19 CNS, 45.7%; in the assay on U251 CNS, 46.2%; in the assay on PC-3 prostate it was 81.7%. In addition, the growth with SK-MEL-5 melanoma is 96.9%; with UACC-62 melanoma it was 76.3%; in the assay on LOX IMVI melanoma, 81.9%; in the assay on SK-MEL-28 melanoma, 88.3%; in the assay on SK-MEL-2 melanoma it was 86.8%; with EKVX NSCLC, 73.9%. For the same compound, the growth in the assay with SN12C renal was 86.1%; in the assay on UO-31 renal, 66.8%; in the assay with TK-10 renal, 110%; in the assay on CAKI-1 renal it was 49.3%; in the assay on A498 renal it was 86.9%; with MOLT-4 leukemia, 101%.
On to `CN1CCN(Cc2ccc(NC(=O)c3cncc(C#Cc4cnccc4C(F)(F)F)c3)cc2C(F)(F)F)CC1`, for which the growth was 70.2% with HCT-15 colon; 23.5% in the assay on HT29 colon; 89% in the assay with SNB-75 CNS; 103% in the assay with SNB-19 CNS; 78.4% in the assay with U251 CNS; 80.4% with PC-3 prostate. For the same compound, the growth was 75.1% with SK-MEL-5 melanoma; 89.9% in the assay on UACC-62 melanoma; 20.9% in the assay on LOX IMVI melanoma; 56.6% in the assay on SK-MEL-28 melanoma; 73.4% with SK-MEL-2 melanoma; 87.6% in the assay on EKVX NSCLC. In addition, the growth with SN12C renal was 75.7%; with UO-31 renal, 67.2%; in the assay with TK-10 renal, 109%; in the assay with CAKI-1 renal, 93.8%; in the assay on A498 renal, 78.4%; with CCRF-CEM leukemia it was 82.9%. In the assay with MOLT-4 leukemia, the growth was 45.7%.
Take `O=C(O)c1cn(C2CC2)c2cc(N3CCN(C(=O)C[n+]4cccc5ccccc54)CC3)c(F)cc2c1=O`: the growth in the assay on HCT-15 colon was 55%; with HT29 colon it was 78.7%; in the assay with SNB-75 CNS it was 75.1%; in the assay on SNB-19 CNS, 83.8%; with U251 CNS, 64.4%; with PC-3 prostate, 77.1%. The growth is 94.6% in the assay with SK-MEL-5 melanoma; 42.7% with UACC-62 melanoma; 20.7% in the assay on LOX IMVI melanoma; 56.8% in the assay with SK-MEL-28 melanoma; 72.5% in the assay on SK-MEL-2 melanoma; 102% in the assay on EKVX NSCLC. Besides, the growth in the assay on SN12C renal is 33.1%; in the assay with UO-31 renal it was 67.1%; with ACHN renal it was 61%; in the assay on CAKI-1 renal, 81.3%; in the assay with A498 renal, 99.4%; in the assay on CCRF-CEM leukemia, -37.5% (active). In the assay with MOLT-4 leukemia, the growth was 5.51% (active).
As for `FC(F)(F)Oc1cccc(-c2cc(NCCCCCCNc3cc(-c4cccc(OC(F)(F)F)c4)nc4ccc(N5CCCC5)cc34)c3cc(N4CCCC4)ccc3n2)c1`, the growth is -57.5% (active) with HCT-15 colon; -27.7% (active) with HT29 colon; -4.49% (active) in the assay on SNB-75 CNS; -68.3% (active) in the assay with SNB-19 CNS; -90.2% (active) with U251 CNS; -22.2% (active) with PC-3 prostate. Besides, the growth with SK-MEL-5 melanoma is -62.4% (active); with UACC-62 melanoma it was -92.1% (active); in the assay with LOX IMVI melanoma it was -71.1% (active); with SK-MEL-28 melanoma, -93.7% (active); in the assay on SK-MEL-2 melanoma it was 2.93% (active); in the assay on EKVX NSCLC, -54.4% (active). Also, the growth with SN12C renal was -81.4% (active); with UO-31 renal, 35%; in the assay with ACHN renal it was -15.6% (active); in the assay with CAKI-1 renal it was 5.91% (active); with A498 renal, 21.8%; in the assay on CCRF-CEM leukemia it was -32.1% (active). For the same compound, in the assay on MOLT-4 leukemia, the growth was -35.6% (active).
On to `CN1CCN(c2ccc3nc(-c4cc(C(C)(C)C)c(O)c(C(C)(C)C)c4)[nH]c3c2)CC1`, for which the growth in the assay with HCT-15 colon is -35.3% (active); with HT29 colon it was 6.14% (active); in the assay on SNB-75 CNS it was 58.8%; with SNB-19 CNS, 73.6%; in the assay with U251 CNS, 16.5%; with PC-3 prostate, 58.7%. Further, the growth with SK-MEL-5 melanoma is 74.9%; in the assay with UACC-62 melanoma, 63.5%; in the assay with LOX IMVI melanoma, -37.3% (active); in the assay with SK-MEL-28 melanoma, 57%; in the assay with SK-MEL-2 melanoma, 82.5%; in the assay on EKVX NSCLC it was 86.4%. Further, the growth in the assay on SN12C renal was 88.2%; with UO-31 renal, 61.3%; with TK-10 renal, 90.5%; in the assay on CAKI-1 renal it was 68.6%; with A498 renal, 90.5%; in the assay on CCRF-CEM leukemia, 14.5%. For the same compound, the growth with MOLT-4 leukemia is 39.6%.
Take `COc1cc2nnn3c4ncccc4c(N=O)c3c2cc1OC`: the growth in the assay with HCT-15 colon is 83.4%; in the assay on HT29 colon it was 57.5%; in the assay with SNB-75 CNS, 79.8%; with SNB-19 CNS, 102%; in the assay on U251 CNS it was 45.1%; with PC-3 prostate, 74.8%. In addition, the growth is 113% in the assay on SK-MEL-5 melanoma; 86.3% in the assay on UACC-62 melanoma; 58.9% in the assay on LOX IMVI melanoma; 81.4% in the assay on SK-MEL-28 melanoma; 101% in the assay on SK-MEL-2 melanoma; 106% in the assay with EKVX NSCLC. Also, the growth in the assay with SN12C renal is 81.4%; with UO-31 renal it was -6.2% (active); in the assay on TK-10 renal, 98.8%; with CAKI-1 renal, 74.9%; with A498 renal it was 174%; in the assay with CCRF-CEM leukemia it was -13.4% (active). Besides, the growth in the assay with MOLT-4 leukemia was -14.9% (active).
With `COc1ccc(-c2nc(SC)nc(N3CCOCC3)c2C#N)cc1`, the growth is 93.9% in the assay with HCT-15 colon; 92.3% with HT29 colon; 60.5% with SNB-75 CNS; 96.7% in the assay with SNB-19 CNS; 91.1% in the assay on U251 CNS; 81.1% in the assay with PC-3 prostate. Also, the growth in the assay with SK-MEL-5 melanoma was 98.4%; with UACC-62 melanoma, 83.5%; in the assay with LOX IMVI melanoma, 96.1%; with SK-MEL-28 melanoma it was 106%; with SK-MEL-2 melanoma, 101%; in the assay on EKVX NSCLC it was 97.7%. The growth is 96.5% with SN12C renal; 67.4% with UO-31 renal; 97.5% with TK-10 renal; 81.4% in the assay on CAKI-1 renal; 63.1% with A498 renal; 88.7% with CCRF-CEM leukemia. For the same compound, the growth in the assay with MOLT-4 leukemia was 87.6%.
For the compound `COc1ccc(/C=N/NC(=O)c2cccc3cc[nH]c23)cc1O`, the growth in the assay on HCT-15 colon was 33.2%; in the assay with HT29 colon, 19.7%; in the assay with SNB-75 CNS it was 18.6%; in the assay with SNB-19 CNS, 39.7%; in the assay with U251 CNS, 26.6%; in the assay on PC-3 prostate, 31.5%. Also, the growth in the assay on SK-MEL-5 melanoma was 2.92% (active); in the assay with UACC-62 melanoma, 33%; in the assay with LOX IMVI melanoma, 53.1%; in the assay with SK-MEL-28 melanoma, 63.4%; in the assay with SK-MEL-2 melanoma, 52.3%; in the assay with EKVX NSCLC, 32.1%. Moreover, the growth in the assay with SN12C renal was 53.9%; with UO-31 renal it was 60.4%; in the assay on ACHN renal, 57.9%; in the assay on CAKI-1 renal, 46.5%; in the assay with A498 renal, 74.5%; in the assay on CCRF-CEM leukemia, 0.582% (active). Moreover, in the assay with MOLT-4 leukemia, the growth is 38.2%.
